# BioA inh: M. tuberculosis BioA enzyme inhibitors, primary screen, biochemical, plate reader, single point, HTS; 7,8-diaminopelargonic acid synthase BioA (Mycobacterium tuberculosis); purified M. tuberculosis BioA enzyme; inhibition, % at 9.99 µM; 360,000 compounds, 0.096% hits; AID 602481, 2012; in the data active = inhibition above about 40%
# FBA Mtb inh: Mtb FBA enzyme inhibitors, primary screen, biochemical, fluorescence, strain H37Rv. Fructose-bisphosphate aldolase (Mycobacterium tuberculosis (strain ATCC 25618 / H37Rv)), …. purified M. tuberculosis FBA, fluorescence read-out. inhibition, % at 1 µM. 360,000 compounds, 2.3% hits. AID 588726, 2011;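 also: 0% = vehicle and 100% = reference inhibitor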
# Target sequence (P9WQA3 whole entry, looked up): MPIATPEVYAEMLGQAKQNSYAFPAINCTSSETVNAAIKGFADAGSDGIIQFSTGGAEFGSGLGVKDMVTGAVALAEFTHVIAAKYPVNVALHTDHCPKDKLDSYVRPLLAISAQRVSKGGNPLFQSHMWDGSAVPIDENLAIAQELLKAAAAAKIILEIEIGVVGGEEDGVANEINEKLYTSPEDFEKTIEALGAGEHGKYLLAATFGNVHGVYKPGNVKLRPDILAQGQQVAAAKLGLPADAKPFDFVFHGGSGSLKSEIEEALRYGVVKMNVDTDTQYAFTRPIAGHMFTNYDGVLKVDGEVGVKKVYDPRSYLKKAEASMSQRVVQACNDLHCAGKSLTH
# SARS 3CLpro inh: SARS-CoV 3CLpro protease inhibitors, primary screen, biochemical, quenched FRET; Replicase polyprotein 1ab (Severe acute respiratory syndrome coronavirus), P0C6X7; recombinant SARS-CoV 3CLpro, quenched FRET peptide cleavage; inhibition, % at 6 µM; 290,000 compounds, 0.14% hits; AID 1706, 2009; in the data active = inhibition above about 12%
# FadD28 binding: inhibitors of FadD28 bisubstrate probe binding, primary screen, biochemical, fluorescence polarization, single point; Mycobacterium tuberculosis FadD28 fatty-acid-AMP ligase; inhibition, % at 12.5 µM; 360,000 compounds, 0.22% hits; AID 588549, 2011; in the data active = inhibition above about 8.5%, passing the limit was not always enough
# GDH-TPI counter-1: GDH-TPI coupling enzyme inhibitors, primary screen, artefact control for M. tuberculosis FBA inhibitor project, biochemical, absorbance, full deck; GDH-TPI coupled enzyme counterscreen, NADH absorbance; inhibition, % at 4.8 µM; 360,000 compounds, 1.2% hits; in the data active = inhibition above about 30%;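 also: 0% = DMSO wells and 100% = wells lacking the enzyme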
# Mtb FBA confirm: M. tuberculosis aldolase blockers, biochemical, fluorescence, strain H37Rv, confirmation. shares compounds with FBA Mtb inh. purified M. tuberculosis FBA, fluorescence read-out. inhibition, % at 1 µM. 5,600 compounds, 78% hits. AID 651616, 2012;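 also: 0% = vehicle wells and 100% = reference inhibitor wells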
# GDH-TPI counter-2: GDH-TPI coupling enzyme inhibitors, artefact control for M. tuberculosis FBA inhibitor project, biochemical, fluorescence, high throughput; shares compounds with FBA Mtb inh; inhibition, % at 1 µM; 5,600 compounds, 81% hits; GDH-TPI coupled enzyme counterscreen; in the data active = inhibition above about 10%
# GDH-TPI dose: GDH-TPI coupling enzyme inhibitors, dose response, artefact control for M. tuberculosis FBA inhibitor project, biochemical, fluorescence, IC50. AID 652145, 2013. GDH-TPI coupled enzyme assay, artifact counterscreen. shares compounds with FBA Mtb inh. IC50, µM. 170 compounds, 79% hits; call rule not given here
# * hit, by the source's call; · = not tested or not shown; + = active, no number. Sampled rows, rich in hits. Any-hit rate of the full collection: about 3.1%. Rule as the data show it, unless noted: active = inhibition above about 27%; inactive = the rest.
SMILES,BioA inh,FBA Mtb inh,SARS 3CLpro inh,FadD28 binding,GDH-TPI counter-1,Mtb FBA confirm,GDH-TPI counter-2,others
Cc1ccc(C)c(N(C(=O)c2snc(C(N)=O)c2N)C(C(=O)NCC2CCCO2)c2cccs2)c1 (configuration not stated),0,36*,1,-5,0,19,7,
C=CCNC(=O)C1CCN(c2nc(C)cc(-c3ccccc3)n2)CC1,-1,33*,1,-4,9,5,1,
CC(=O)Nc1ccc(-c2ccccc2)s1,-1,2,-2,2,5,·,·,
N#C/C(=C\c1cccs1)Sc1nc2ccccc2s1,·,101*,7,-4,9,10,-1,
COCC(=O)N(C)C[C@@H]1Oc2cc(C3=CCCCC3)ccc2S(=O)(=O)N([C@@H](C)CO)C[C@@H]1C,0,·,·,·,·,·,·,
Cc1coc2c1c(C)cc1oc(=O)c(CC(=O)NCC(=O)NCC(=O)O)c(C)c12,-3,93*,0,-2,20,+,+,
O=C(Nc1ccc(Cl)cc1)N[C@@H]1CC[C@H](CCn2cc(-c3ccccc3F)nn2)O[C@@H]1CO,1,·,·,·,·,·,·,
Nc1cccc(Nc2ccccc2)c1,·,-4,-1,-2,-3,·,·,
CNC[C@H]1Oc2ccc(NS(C)(=O)=O)cc2C(=O)N([C@H](C)CO)C[C@@H]1C,0,·,·,·,·,·,·,
CC(C)NC(=O)NCC[C@H]1CC[C@H](NC(=O)CN(C)C)[C@@H](CO)O1,2,·,·,·,·,·,·,
Cc1ccc(S(=O)(=O)c2c(N)n(NC(=O)c3ccccc3C)c3nc4ccccc4nc23)cc1,0,39*,3,-2,9,193*,143*,
C[C@H](CO)N1C[C@H](C)[C@@H](CN(C)Cc2ccc(F)cc2)Oc2ncc(C3=CCCC3)cc2C1=O,1,·,·,·,·,·,·,
CCC(=O)NC[C@H]1[C@@H](c2ccc(-c3cccc(F)c3)cc2)[C@@H](CO)N1C(=O)CC,5,·,·,·,·,·,·,
CCOC(=O)c1[nH]c2ccccc2c1N=CN(C)C,·,6,-4,-4,-3,·,·,
O=C(C[C@H]1C=C[C@@H](NS(=O)(=O)c2cccc(F)c2)[C@H](CO)O1)NCc1ccc2c(c1)OCO2,-2,·,·,·,·,·,·,
O=C(c1ccccc1)c1coc2ccc(O)c(CN3CCOCC3)c12,0,3,-8,1,-2,·,·,
COc1cccc2c1cc1c(=O)n(CC(=O)NCCCN3CCN(C)CC3)nc(C)n12,0,102*,-2,1,14,93*,88*,
Cc1ccc(/C=C2\SC(=S)N(c3c(C)n(C)n(-c4ccccc4)c3=O)C2=O)cc1,-1,-2,4,-2,27,·,·,
C[C@H](CO)N1C[C@H](C)[C@H](CN(C)Cc2ccc(C(F)(F)F)cc2)Oc2ccc(NC(=O)CCC(F)(F)F)cc2CC1=O,3,·,·,·,·,·,·,
Fc1ccc(NC(=S)Nc2cccc3ccccc23)cc1,-1,19,-1,-1,5,·,·,
Cc1ccc(S(=O)(=O)N(C)C[C@H]2OCCCC[C@@H](C)Oc3ccc(NS(=O)(=O)c4ccc(F)cc4)cc3C(=O)N([C@@H](C)CO)C[C@H]2C)cc1,-3,·,·,·,·,·,·,
COc1ccc2oc(C(=O)OCC(=O)N3CCCC(C)C3)c(C)c2c1 (configuration not stated),·,63*,·,-2,6,61*,55*,
COCCCNC(=S)N/N=C/c1ccc2c(c1)OCO2,-8,2,0,-2,27,·,·,
COc1cc2[nH]c3c(=O)n(CCN4CCCCC4)cnc3c2cc1OC,0,41*,-5,-1,24,107*,92*,
COC(=O)C[C@H]1CC[C@@H]2[C@@H](COc3ccc(NC(=O)c4cccc(Cl)c4)cc3C(=O)N2C)O1,-3,·,·,·,·,·,·,
SMILES,BioA inh,FBA Mtb inh,SARS 3CLpro inh,FadD28 binding,GDH-TPI counter-1,Mtb FBA confirm,GDH-TPI counter-2,others
CCOc1ccc2nc(NCCCNS(=O)(=O)c3ccccc3)c(C#N)cc2c1,0,37*,-5,0,3,98*,64*,
CCN(CC)CCNC(=O)c1cc2c(=O)n(C)c3ccccc3c2n1C,0,28*,-8,0,-1,+,+,
CCOCCCNC(=S)NCCCNc1nc2ccc(C)cc2cc1C#N,·,·,-3,·,·,·,·,
CCCCNC(=O)c1cc2c(=O)n3cccc(C)c3nc2s1,-1,74*,-3,0,24,+,+,
Cc1noc(C)c1NC(=O)N(C)C[C@@H]1Oc2ccc(NC(=O)Nc3cccc4ccccc34)cc2CC(=O)N([C@H](C)CO)C[C@H]1C,-1,·,·,·,·,·,·,
C[C@H](CO)N1C[C@H](C)[C@H](CN(C)CC2CCCCC2)Oc2ccc(NS(C)(=O)=O)cc2C1=O,1,·,·,·,·,·,·,
c1ccc(Oc2ccc(-c3ccnc4nc(N5CCOCC5)nn34)cc2)cc1,2,42*,0,-4,17,+,+,
CCOc1ccc2oc(C(=O)OCC(=O)NC3CCCC3)c(C)c2c1,-1,31*,·,0,2,14,9,GDH-TPI dose=6.7*
CCCNC(=O)N1C[C@H](C)[C@@H](OC)CN(C)C(=O)c2cc(NC(C)=O)ccc2OC[C@@H]1C,0,·,·,·,·,·,·,
CCCC(=O)Nc1ccc2oc(-c3cccnc3)nc2c1,24,74*,-1,-2,3,169*,138*,
O=c1[nH]c(NCCO)nc2c1C1(CCCCC1)Cc1ccccc1-2,-1,98*,-1,-2,13,-4,-7,
Cc1ccc2nc3c(cc(C(N)=S)c(=N)n3CCCOC(C)C)c(=O)n2c1,0,48*,3,-4,4,84*,66*,
Cc1cc(C)nc(SCC(=O)c2cc3ccccc3oc2=O)n1,1,-3,2,-1,14,·,·,
NC(=O)CSc1oc(-c2ccc(F)cc2)nc1S(=O)(=O)c1ccccc1,0,62*,-1,-2,9,158*,89*,
COc1cc(/C=N/c2oc(-c3ccccc3)cc2C#N)ccc1O,·,47*,4,1,48*,+,+,
OCCN(CCO)c1ccc2ccccc2c1,-2,109*,4,0,2,33*,27*,
CCOC(=O)c1sc2nc(C)cc(C)c2c1N,0,36*,-8,-2,23,65*,56*,

# Compound activity: PubChem BioAssay, several laboratories
